Among all 390,000 compounds or so, about 150 (0.038%) were called active. Not shown: some 3% with an inconclusive outcome. Calls follow the shape of the dose curve; as a rule, active = well fitted inhibition curve with a large enough effect; inconclusive = small, poorly fitted or top-dose-only effect; inactive = no such curve, though single readings can be large or run the other way. The sample as a whole holds a higher share of actives than the screen did.
Target: Regulator of G-protein signaling 4 (Homo sapiens) (UniProt P49798)
Experiment: Inhibitors of Regulator of G Protein Signaling (RGS) 4: qHTS; also: nearly all actives have a fitted effect of over 75% in size
Details: Transcreener GDP fluorescence polarization, RGS4-accelerated GTP hydrolysis; series mostly up to 114 µM; activity change, negative = inhibition: at the top concentration
Description: G-protein-coupled receptors (GPCRs) are well-established targets for drug discovery and development. Members of the "regulator of G-protein signaling" (RGS)-protein superfamily have recently emerged as critical modulators of specific GPCR signaling pathways. […] Combining specific RGS domain inhibitors with existing GPCR agonists should potentiate cellular responses and could also increase the specificity of action of existing therapeutics. Small molecule modulators of RGS domain activity should also have clinical utility in inhibiting or potentiating the actions of endogenous GPCR agonists. In particular, the diversity of RGS proteins with highly localized and dynamically regulated distributions in the human brain makes this family of proteins attractive targets for pharmacotherapy of central nervous system (CNS) disorders such as Parkinson's disease, schizophrenia, and anxiety.
This assay was used to screen the NIH Molecular Libraries Small Molecule Repository (MLSMR) in order to identify a small molecule that inhibits RGS4.
NIH Chemical Genomics Center [NCGC]
NIH Molecular Libraries Probe Centers Network [MLPCN]
Assay Submitter (PI): David Siderovski, University of North Carolina Chapel Hill (School of Medicine)
Two microliters of 500nM (2x working concentration) is dispensed into black medium-binding solid-bottom Kalypsys plates. Then with the Kalypsys pintool 23nl of control and compounds are transferred; the control compound is […] CCG-4986 (working concentration). After a 10 minute incubation at room temperature 2ul of antibody is added with the Kalypsys dispenser; (-)RGS4/Transcreener GDP solution in columns 3 and 4 which consisted of 10nM (2x working concentration) Alexa633, 20uM GTP, and 20 ug/ml GDP antibody and (+)RGS4/Transcreener GDP solution in columns 1,2, and 5 to 48 which consists of 900nM RGS4 (2x working concentration), 10nM Alexa633, 20 ug/ml GDP antibody. The plate is centrifuged at 1000 RPM for 15 seconds to remove any possible bubbles and then incubated for 5 minutes at ambient room temperature. An initial fluorescent polarization read (620 nm/688 nm) is performed on the Envision before the plate is incubated for 90 minutes at 30 deg C at a relative humidity of 80%. The plate is once more centrifuged at 1000 RPM for 15 seconds and another Envision fluorescent polarization (620 nm/688 nm) read is carried out.
% is scaled to controls: 0 for no effect and ±100 for the full control effect; potency is read from the fitted curve at half-maximal effect.

Regulator of G-protein signaling 4 (Homo sapiens), sequence (P49798 whole entry, looked up): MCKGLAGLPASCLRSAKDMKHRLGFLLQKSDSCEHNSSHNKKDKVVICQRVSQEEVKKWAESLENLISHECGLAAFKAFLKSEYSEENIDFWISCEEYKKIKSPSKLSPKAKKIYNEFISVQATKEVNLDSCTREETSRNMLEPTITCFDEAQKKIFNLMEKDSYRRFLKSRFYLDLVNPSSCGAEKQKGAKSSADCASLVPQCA

| Compound | activity change, negative = inhibition | Potency |
| --- | --- | --- |
| CC(C)[C@H]1CC[C@@H](C)C[C@H]1O | -127% [at 56.9 µM] (inactive) | – |
| CCCCCCCCCCCC(=O)O | -7.58% (inactive) | – |
| CC(N)(C(=O)O)c1ccc(-c2nn[nH]n2)cc1 (stereo not drawn) | 10% [at 56.9 µM] (inactive) | – |
| COc1ccc(OC)c(NC(=O)CSC2=Nc3ccccc3C3=NC(CC(=O)NCCc4ccccc4)C(=O)N23)c1 (stereo not drawn) | 16.3% (inactive) | – |
| Cc1ccc(-n2ncc(C(=O)N(C)Cc3ccccc3)c2-n2cccc2)cc1 | 12.5% (inactive) | – |
| COc1ccccc1C(=O)NCCn1cc(SCc2ccccc2Cl)c2ccccc21 | 7.87% (inactive) | – |
| COc1ccc(NC(=O)c2ccc3nc(C(C)C)oc3c2)cc1OC | -2.42% (inactive) | – |
| O=S(=O)(c1ccc2nc(NCc3ccccc3Cl)ccc2c1)N1CCCCC1 | 0% (inactive) | – |
| CCc1ccc(CN(Cc2ccco2)C(=O)c2ccccc2Cl)cc1 | -1.34% (inactive) | – |
| Cc1ccc(Nc2nnc(-c3ccc(C)c(S(=O)(=O)N4CCCCC4)c3)c3ccccc23)cc1 | -9.78% (inactive) | – |
| COc1cc(OC)cc(C(=O)Nc2ccc3nc(Nc4cccc(C(F)(F)F)c4)cc(C)c3c2)c1 | -2.35% (inactive) | – |
| O=C1C2C(c3ccccc3)CC=CC2C(c2ccoc2)N1Cc1ccccc1 (stereo not drawn) | -10.6% (inactive) | – |
| CC(C)NC[C@H](O)c1ccc2ccccc2c1 | -510% [at 56.9 µM, above what the read-out allows, likely interference] (inactive) | – |
| O=C(NCC(c1ccc(Cl)cc1)N1CCOCC1)c1ccccc1F (stereo not drawn) | -11.4% (inactive) | – |
| COc1ccc2c(C)c(CCC(=O)NCc3ccc(OC)c(OC)c3)c(=O)oc2c1 | -14.1% (inactive) | – |
| O=C(c1ccc2c(c1)N(Cc1ccccc1)C(=O)c1ccccc1S2(=O)=O)N1CCC(Cc2ccccc2)CC1 | 8.32% (inactive) | – |
| Cc1cccc(CCNC(=O)c2ccc3c(c2)nc2n3CCC(C)C2)c1 (stereo not drawn) | -14.1% (inactive) | – |
| CCOc1ccccc1NC(=O)Cn1c(=O)n(-c2cccc(C)c2)c(=O)c2c1c1cc(OC)ccc1n2C | 6.5% (inactive) | – |
| COCCNC(=O)c1cc(-c2cccc(Cl)c2)on1 | -16% (inactive) | – |
| O=C(NCCCO)c1nn(-c2ccc(Cl)cc2)nc1CO | 28% (inactive) | – |
| COC(=O)c1ccccc1NC(=O)Cn1c(=O)n(-c2cccc(C(F)(F)F)c2)c(=O)c2c(C)c(C)sc21 | 21.6% (inactive) | – |

| Compound | activity change, negative = inhibition | Potency |
| --- | --- | --- |
| Cc1ccc(-n2c3nc(=O)[nH]c(=O)c-3cc3c(Cl)cccc32)cc1 | -2.68% (inactive) | – |
| CCOc1ccc(S(=O)(=O)c2cn(Cc3ccccc3)c3ccc(OCC)cc3c2=O)cc1 | 1.09% (inactive) | – |
| Cc1c(-c2nc(-c3ccc4c(c3)OCO4)no2)nnn1-c1ccc(Br)cc1F | -24.4% (inactive) | – |
| Cc1ccccc1CNC(=O)c1cccc(NC(=O)c2nsc3ccccc23)c1 | -2.43% (inactive) | – |
| CCn1c(CN2CCC(C)CC2)nc2cc(NC(=O)c3ccccc3[N+](=O)[O-])ccc21 | -7.66% (inactive) | – |
| CCn1cc(C(=O)NCCc2ccccc2)c(=O)c2cc(S(=O)(=O)N3CCCCCC3)ccc21 | 0.892% (inactive) | – |
| CCOC(=O)c1[nH]c(C)c(CCC(=O)NCc2ccccc2C)c1C | 19.7% (inactive) | – |
| COc1ccc(OC)c(NC(=O)CSC2=Nc3ccccc3C3=NC(CC(=O)NCc4ccc(F)cc4)C(=O)N23)c1 (stereo not drawn) | 5.73% (inactive) | – |
| Cc1nc(SCC(=O)N2CCN(c3ccccc3)CC2)[nH]c(=O)c1C | 19.3% (inactive) | – |
| C#CCOc1ccc(C2CC(=O)Nc3c2c(C)nn3-c2nc(C)cc(C)n2)cc1 (stereo not drawn) | -13.7% (inactive) | – |
| CCOC(=O)c1ccc(NC(=O)Cn2c(=O)n(-c3ccc(C)cc3)c(=O)c3c2cnn3C)cc1 | 2.84% (inactive) | – |
| CCCCCCn1nnc2sc(-c3ccccc3)cc2c1=O | -27.4% (inactive) | – |
| Cc1cc(OC(C)C(=O)Nc2sc3c(c2C(N)=O)CCCC3)ccc1Cl (stereo not drawn) | -10.8% (inactive) | – |
| COc1ccc(Cl)cc1NC(=O)C(C)Sc1nc2c(c(=O)[nH]1)CCCC2 (stereo not drawn) | 30.7% (inactive) | – |
| Cc1ccc(C)c(S(=O)(=O)n2nc(C)c(S(=O)(=O)N3CCC(C)CC3)c2C)c1 | 1.81% (inactive) | – |
| CN(C)c1cc2c(Nc3ccc4c(cnn4Cc4ccccc4)c3)ncnc2cn1 | -0.133% [at 56.9 µM] (inactive) | – |
| Cc1oc2ccc(O)c(CN3CCC(C)CC3)c2c1C(=O)Nc1ccccc1 | 15.4% (inactive) | – |
| CCCc1nn2c(=O)cc(COC(=O)c3ccc(NC(=O)COc4ccc(F)cc4)cc3)nc2s1 | 18.8% (inactive) | – |
| O=C(NCc1ccccc1)c1cccc(NC(=O)N2CCSc3ncccc32)c1 | 16.8% (inactive) | – |
| CCOc1ccccc1CNC(=O)Nc1cn(CC(C)C)c(=O)c2ccccc12 | 5.51% (inactive) | – |
| Nc1ccc2c3c(cccc13)C(=O)NC2=O | -13.2% [at 56.9 µM] (inactive) | – |

| Compound | activity change, negative = inhibition | Potency |
| --- | --- | --- |
| COc1cc(OC)c2c(C)cc(=O)oc2c1C(CCN1CCCCC1)c1ccc(N(C)C)cc1 (stereo not drawn) | 0.18% (inactive) | – |
| CCOc1ccc(NC(=O)CSc2nnc3c(n2)[nH]c2ccc(S(=O)(=O)N4CCOCC4)cc23)cc1 | 0.0899% (inactive) | – |
| COc1ccc(-c2noc(CSc3nnc(-c4ccccc4)n3-c3ccc(F)cc3)n2)c(OC)c1 | -3.78% (inactive) | – |
| Cc1ccccc1CSCCNC(=O)C1CCN(S(=O)(=O)Cc2ccccc2)CC1 | 23% (inactive) | – |
| COc1ccc(OC)c(-n2nnc(-c3nc(-c4cc(OC)c(OC)c(OC)c4)no3)c2C)c1 | -26.9% (inactive) | – |
| Oc1ccc(Br)cc1C1C=C(c2ccc3c(c2)OCO3)NC(c2ccc(Cl)cc2)N1 (stereo not drawn) | -36% (inactive) | – |
| CCN(CC)CCNC(=O)CN1N=C(c2ccc(OC)cc2)CCC1=O | -1.33% (inactive) | – |
| O=[N+]([O-])c1ccc(S(=O)(=O)N2CCN(c3nc(-c4ccccc4)nc4ccccc34)CC2)cc1 | 9.46% (inactive) | – |
| C=CCCN(C(Cc1ccccc1)C(=O)OC)S(=O)(=O)c1cc(Br)ccc1Br (stereo not drawn) | -0.629% (inactive) | – |
| C#CCCCCCCCCCCCCCCCC(=O)O | -583% [at 56.9 µM, above what the read-out allows, likely interference] (inactive) | – |
| Cc1cccc(-c2cc(=O)c3cc(C)ccc3o2)c1 | -644% [at 56.9 µM, above what the read-out allows, likely interference] (inactive) | – |
| Cc1ccccc1CSc1nc2c([nH]c3ccccc32)c(=O)n1C | 4.27% (inactive) | – |
| Cc1csc(-c2nc3ccccc3n2C)n1 | -622% [at 56.9 µM, above what the read-out allows, likely interference] (inactive) | – |
| COc1cccc(CNCCSc2nnnn2C)c1OCc1ccccc1Cl | -5.25% (inactive) | – |
| CCCCC/C=C\CC1OC1CCCCCCCC(=O)O (stereo not drawn) | – | 37.7 µM (active) |
| Cc1cccc(NC(=O)CN(c2ccc(C(C)C)cc2)S(=O)(=O)c2c(C)nn(C)c2C)c1C | 5.91% (inactive) | – |
| CC(=O)c1cccc(NC(=O)CSc2nc3c(c(=O)[nH]2)CCC3)c1 | 16.8% (inactive) | – |
| O=C(COc1ccc(Cl)cc1)Nc1ccc(-c2nc3cc(Cl)ccc3o2)c(O)c1 | -9.26% (inactive) | – |
| O=C(c1ccc(F)cc1)C1CCN(CCCCc2ccccc2)CC1 | 80.5% [at 56.9 µM] (inactive) | – |
| Cc1ccccc1C(=O)N(Cc1ccc(N(C)C)cc1)CC1CCCO1 (stereo not drawn) | 8.38% (inactive) | – |
| CSc1ccccc1N1CCN(CCCCCC(=O)NC2CCCc3ccccc32)CC1 (stereo not drawn) | 17.9% [at 56.9 µM] (inactive) | – |
